VACV mCherry inh – inhibitors of vaccinia virus infection (mCherry reporter signal); Potency, µM (titrated, usually from 36.5 µM), for the others: top-dose activity change, negative = inhibition, actives largely listed as inhibitors; Vaccinia virus mCherry reporter infection, fluorescence; AID 720579; 0.63% of 310,000 active; calls by dose curve; tested in A549 cells; note: potency is the fitted concentration of half-maximal effect; nearly all actives have a fitted effect of over 35% in size
FMDV inh – foot and mouth disease virus antiviral activity; Potency, µM (titrated, usually from 57.9 µM), for inactives: top-dose activity change, negative = inhibition, actives largely listed as inhibitors; 1.2% of 410,000 active; FMDV antiviral cell-based qHTS; AID 1159524; calls by dose curve; tested in HEK293T cells; note: read-out not given here; potency is the fitted concentration of half-maximal effect; nearly all actives have a fitted effect of over 45% in size
VACV Venus inh – vaccinia inhibition (Venus reporter). Vaccinia virus Venus reporter expression, fluorescence. Potency, µM (titrated, usually from 36.5 µM), for the others: at the highest dose activity change, negative = inhibition, usual class: inhibitors. 0.46% of 330,000 active; calls by dose curve; tested in A549 cells; note: potency is the fitted concentration of half-maximal effect; nearly all actives have a fitted effect of over 30% in size
HCMV antiviral – inhibitors of human cytomegalovirus | 4.5% of 410,000 active | activity change, negative = inhibition, % at 57.5 µM | HFF cells, HCMV-luciferase reporter, 72 h; active compounds read low; in the data active = activity change below about -60%; inconclusive = no clear call, values can overlap the other calls; inactive = above about -39%
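HFF cells seeded 16 h at 37C, treated with compounds, infected with luciferase-reporter HCMV at MOI 1 PFU/cell; luciferase read at 72 h post infection, normalized to buffer-only and Salinomycin controls.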
Sm TGR block – inhibitors of Schistosoma mansoni thioredoxin glutathione reductase | Q962Y6 | purified TGR, DTNB reduction, TNB absorbance 405 nm | Potency, µM (doses to about 114 µM), for inactives: top-dose activity change, negative = inhibition, most hits filed as inhibitors | 3% of 360,000 active | AID 485364; note: potency is the fitted concentration of half-maximal effect; nearly all actives have a fitted effect of over 60% in size
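TGR 20 nM + NADPH 100 uM (dispensed conc.), cpd preinc 15 min RT; start with NADPH (500 uM addition) then DTNB (15 mM addition). Kinetic TNB absorbance, 405 nm filter. Four-parameter Hill fit across titration.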
HCV inh – HCV inhibition; Huh7.5.1 HCVcc-Cre infection, luciferase reporter, 44 h; Potency, µM (doses to about 41.8 µM), for the others: at the top dose activity change, negative = inhibition, usual class: inhibitors; 3.4% of 340,000 active; AID 651820; note: potency is the fitted concentration of half-maximal effect
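After 44 h co-culture of compound, cells and HCVcc-Cre (~0.5 moi), substrate is added for 15 min at room temperature and luciferase measured over 15 sec. Cells were seeded at 1,000/well and pre-cultured 4 h.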
* hit, by the source's call; [ ] = dose if it differs, or a comment. Sampled rows, rich in hits. Any-hit rate of the full collection: about 9.3%. Unless noted, calls come from the whole dose curve; as a rule, active = well fitted curve in the direction sought with a large enough effect; inconclusive = small, poorly fitted or top-dose-only effect, or another doubt; inactive = no such curve, though single readings can be large; an effect the other way counts as inactive or inconclusive. % is set by controls: 0 for no effect and ±100 for the full control effect.

For CCCCc1ccc(NC(=S)NCc2cccs2)cc1 the results were FMDV inh 45.3%, HCMV antiviral -80.0*, Sm TGR block 4.4% and HCV inh -28.7%.
Screening Cc1ccc(-n2c(C)cc(C(=O)CSc3nncs3)c2C)cc1 returned VACV mCherry inh inconclusive, VACV Venus inh inconclusive, HCMV antiviral -70.5*, Sm TGR block -14.3% and HCV inh inconclusive.
Screening COc1cccc2c1cc1c(=O)n(CC(=O)N3CCN(c4ccc(Cl)cc4)CC3)nc(C)n12 returned VACV mCherry inh -11.6%, FMDV inh -9.2%, VACV Venus inh -0.4%, HCMV antiviral 7.4 and Sm TGR block 22.9%.
Screening Cc1ccc(NC(=S)NCc2ccccc2)cc1[N+](=O)[O-] returned VACV mCherry inh inconclusive, FMDV inh 19.0%, VACV Venus inh -22.8%, HCMV antiviral -95.9*, Sm TGR block -15.3% and HCV inh -23.4%.
`CCN(CC)CCOC(=O)c1ccc(NC(=O)CNC(=O)C2CCCCC2)cc1` gave VACV mCherry inh -20.1%, FMDV inh -11.5%, VACV Venus inh -7.1%, HCMV antiviral 9.0, Sm TGR block -6.0% and HCV inh 5.0%.
`O=C(/C=C/c1ccco1)N(Cc1ccc(F)cc1)C1CCS(=O)(=O)C1` (centres undefined) gave VACV mCherry inh -4.0%, FMDV inh -11.5%, VACV Venus inh -3.0%, HCMV antiviral 10.7, Sm TGR block 7.94µM* and HCV inh 3.2%.
CN(C)CC/C=C1\c2cc(F)ccc2CSc2ccccc21 was read as VACV mCherry inh -12.7%, FMDV inh inconclusive, VACV Venus inh inconclusive, HCMV antiviral 17.9, Sm TGR block -0.9% and HCV inh inconclusive.
Screening Cc1ccc(CNC(=O)C2CCN(S(=O)(=O)c3c(C)noc3/C=C/c3ccco3)CC2)cc1 returned VACV mCherry inh -2.9%, FMDV inh -23.2%, VACV Venus inh -27.2%, HCMV antiviral -6.6, Sm TGR block 39.8µM* and HCV inh -17.8%.
O=C(/C=C/c1ccccc1)N(Cc1ccc(Cl)cc1)C1CCS(=O)(=O)C1 (centres undefined) was read as VACV mCherry inh -15.6%, FMDV inh -14.6%, VACV Venus inh -11.2%, HCMV antiviral 3.8, Sm TGR block -0.4% and HCV inh -1.2%.
For COc1ccc(OC)c(C2C(C(C)=O)=C(O)C(=O)N2CCN2CCOCC2)c1 (centres undefined) the results were FMDV inh 15.2%, HCMV antiviral 46.0, Sm TGR block inconclusive and HCV inh -10.2%.
`CC(C)(C)c1ccc(S(=O)(=O)NC(=O)C2(C)CCN2C(=O)CC2CCCC2)cc1` (centres undefined) gave VACV mCherry inh inactive, FMDV inh -8.3%, VACV Venus inh 6.3% and HCMV antiviral -22.3.
CCC(=O)Nc1nnc(S(=O)(=O)N(CC)c2cc(C)cc(C)c2)s1 was read as VACV mCherry inh inconclusive, FMDV inh 3.9%, VACV Venus inh -22.3%, HCMV antiviral -24.5, Sm TGR block -19.9% and HCV inh inconclusive.
CC1(C)Cc2nc3sc4c(SCC(=O)NCc5ccco5)ncnc4c3cc2CO1 was read as FMDV inh -26.8%, VACV Venus inh inconclusive, HCMV antiviral 9.4, Sm TGR block 12.6µM* and HCV inh 14.1µM*.
For O=C(Nc1nc(-c2ccc(Cl)cc2Cl)cs1)c1ccc(OCC2CCCO2)cc1 (centres undefined) the results were VACV mCherry inh inactive, FMDV inh inconclusive, VACV Venus inh 3.9%, HCMV antiviral -63.3*, Sm TGR block -2.6% and HCV inh 8.91µM*.
Screening CSc1oc(-c2ccco2)nc1S(=O)(=O)c1ccccc1 returned VACV mCherry inh inactive, FMDV inh -8.2%, VACV Venus inh -7.7%, HCMV antiviral -33.6, Sm TGR block 35.5µM* and HCV inh -4.1%.
For C/C(=N\NC(=O)CCc1ccc(S(=O)(=O)N2CCOCC2)cc1)c1ccc(OC(F)F)cc1 the results were VACV mCherry inh -3.7%, FMDV inh -6.8%, VACV Venus inh 4.6%, HCMV antiviral -19.9, Sm TGR block 8.6% and HCV inh -29.2%.
CCC(=O)NCc1cc(-c2nn(C)c(=O)c3ccccc23)ccc1C was read as FMDV inh -8.7%, HCMV antiviral -0.9, Sm TGR block 1.1% and HCV inh -21.9%.
Cc1ccc(Cn2nnc(C(=O)Nc3ccc(F)c(F)c3)c2N)cc1 was read as VACV mCherry inh inactive, FMDV inh -3.6%, VACV Venus inh -20.2%, HCMV antiviral 33.1 and Sm TGR block 0.5%.
CC(=O)N1CCc2c(sc3c2c(=O)n(CCc2ccccc2)c(=O)n3Cc2ccc(F)cc2)C1 was read as VACV mCherry inh -11.9%, FMDV inh inconclusive, VACV Venus inh -1.2%, HCMV antiviral -60.6* and Sm TGR block 4.6%.
For Cc1[nH]c2ccccc2c1CC(=O)O the results were FMDV inh 2.7%, HCMV antiviral 70.7, Sm TGR block 44.7µM* and HCV inh -4.5%.
COc1ccc(C(=O)COC(=O)c2ccc(NC(=O)c3ccccc3)cc2)cc1 was read as FMDV inh 5.7%, HCMV antiviral 2.1, Sm TGR block 32.2% and HCV inh 10µM*.
Screening COCCNC(=O)C(c1ccc(Cl)cc1)N(CCOC)C(=O)CCC(=O)Nc1nccs1 (centres undefined) returned FMDV inh -13.2%, HCMV antiviral -3.7 and HCV inh 0.1%.
For CCOc1ccc(C(=O)NC(=S)Nc2ccc(N3CCC(C)CC3)cc2)cc1[N+](=O)[O-] the results were VACV mCherry inh 8.6%, FMDV inh -20.5%, VACV Venus inh 16.0%, HCMV antiviral 41.1, Sm TGR block -14.1% and HCV inh inconclusive.
C#CC[N+]1(CC#Cc2cccc3ccccc23)CCOCC1 was read as VACV mCherry inh 18.0%, FMDV inh -12.1%, VACV Venus inh -3.6%, HCMV antiviral -35.1, Sm TGR block 28.2µM* and HCV inh 9.2%.
For CN(Cc1ccccc1)C(=O)c1ccc(CSc2nc3cccnc3n2Cc2ccccc2)cc1 the results were VACV mCherry inh inconclusive, FMDV inh inconclusive, VACV Venus inh inconclusive, HCMV antiviral -70.8* and Sm TGR block 4.4%.
`C=C(C)COc1ccc(-c2n[nH]c(C)c2-c2ccc(OC)c(OC)c2)c(O)c1` gave VACV mCherry inh inconclusive, FMDV inh inconclusive, VACV Venus inh inconclusive, HCMV antiviral -83.8*, Sm TGR block 5.5% and HCV inh 12.6µM*.
For NN(CCO)C(=S)Nc1ccc(Cl)cc1 the results were VACV mCherry inh 10µM*, FMDV inh -6.7%, VACV Venus inh inconclusive, HCMV antiviral 72.9, Sm TGR block 0.8% and HCV inh 8.0%.
